Sampled rows, rich in hits. Any-hit rate of the full collection: about 1.5%.
Bcl-xL primary: inhibitors of human Bcl-xL | Q07817 | GST-Bcl-xL / FITC-Bim BH3 peptide fluorescence polarization | inhibition, % at 10.9 µM | actives 0.7% (n = 320,000) | AID 2129;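 active means inhibition above the mean of all tested compounds plus 3 SD, cutoff set per campaign, cut at about 30% in these data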;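 further: inhibitors lower millipolarization by displacing the labeled peptide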
MCL1 BIM primary: disrupts human MCL1 binding to BIM-BH3 peptide. GST-MCL1 / FITC-Bim-BH3 fluorescence polarization. inhibition, % at 10.9 µM. actives 0.68% (n = 320,000). AID 2057;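 active means inhibition above the mean inhibition of all tested compounds plus 3 SD, set per campaign, cut at about 40% in these data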;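 further: higher means more loss of mP so more displacement of Bim peptide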
GLD-1 TGE inh: GLD-1-TGE RNA interaction inhibition (C. elegans). inhibition, % at 5.96 µM. purified GLD-1 + fluorescein TGE RNA, fluorescence polarization. AID 2280. actives 0.44% (n = 320,000);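 active means percent inhibition above a per-plate cutoff, the plate mean of test compounds plus 3 SD, cut at about 30% in these data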
EBV gp42 inh: blocks Epstein-Barr virus glycoprotein 42 binding; Fluorescence polarization binding assay, mP read-out; AID 1085; Q1HVG2; actives 0.42% (n = 220,000); inhibition, % (tested at 21.74 µM); in the data active means inhibition above about 50%
E coli Lon inh: inhibitors of E. coli Lon protease; purified E. coli Lon protease, fluorescence polarization; inhibition, % at 7.94 µM; actives 0.42% (n = 360,000); AID 602123; in the data active means inhibition above about 13%, passing the limit was not always enough
MEX-5 binding: C. elegans MEX-5 TCR-2 RNA binding activity | Q9XUB2 | MEX-5/FITC-TCR2 RNA binding, fluorescence polarization; active compounds read low | activity score (negative = inhibition of binding), % at 10 µM | actives 0.38% (n = 300,000);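 active means inhibition past about -25% in most replicates, and total fluorescence under double the plate's negative control median, limit read from the data; inconclusive means replicates evenly split on the limit, or fluorescence at least double controls; inactive means too little inhibition in most replicates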
Target sequence (Q9XUB2 whole entry, looked up): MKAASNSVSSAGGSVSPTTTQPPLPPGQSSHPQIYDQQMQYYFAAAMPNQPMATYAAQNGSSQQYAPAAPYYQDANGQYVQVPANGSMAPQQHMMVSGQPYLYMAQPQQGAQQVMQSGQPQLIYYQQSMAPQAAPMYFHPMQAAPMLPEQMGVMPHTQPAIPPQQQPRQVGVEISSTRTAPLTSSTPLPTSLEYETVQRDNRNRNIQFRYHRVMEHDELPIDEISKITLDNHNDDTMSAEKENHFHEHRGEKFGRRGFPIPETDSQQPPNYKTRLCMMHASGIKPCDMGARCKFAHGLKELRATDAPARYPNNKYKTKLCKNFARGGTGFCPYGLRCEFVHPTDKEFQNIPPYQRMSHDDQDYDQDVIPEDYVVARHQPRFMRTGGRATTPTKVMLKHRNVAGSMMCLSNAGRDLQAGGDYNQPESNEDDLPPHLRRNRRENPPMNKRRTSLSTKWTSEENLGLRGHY
A number is an active result.

Screening O=C(OCC#CCSc1nnc(-c2cccc3ccccc23)o1)c1cc2ccccc2o1 returned GLD-1 TGE inh inactive and E coli Lon inh inactive.
Screening CCc1nnc(NC(=O)c2ccc(OC)c(S(=O)(=O)N3CCCC3)c2)s1 returned Bcl-xL primary inactive, MCL1 BIM primary inactive, GLD-1 TGE inh inactive and E coli Lon inh inactive.
Screening COc1ccc(/C=C/C(=O)c2c(C)cc(C)[nH]c2=O)c2ccccc12 returned Bcl-xL primary inactive, MCL1 BIM primary inactive, GLD-1 TGE inh inactive, E coli Lon inh inactive and MEX-5 binding -28.0.
NS(=O)(=O)c1ccc(CNC(=O)c2cc(-c3ccccn3)nc3ccc(Cl)cc23)cc1 was read as Bcl-xL primary 41, MCL1 BIM primary 44, GLD-1 TGE inh inactive, EBV gp42 inh inactive, E coli Lon inh inactive and MEX-5 binding inactive.
c1ccc(-c2nnc(-c3ccccn3)nn2)nc1 was read as Bcl-xL primary inactive, MCL1 BIM primary inactive, GLD-1 TGE inh inactive, E coli Lon inh inactive and MEX-5 binding -42.
For Cc1ccc(-c2nn(-c3ccc(F)cc3)cc2C(=O)N2CCN(C3CCS(=O)(=O)C3)CC2)cc1 (stereo not drawn) the results were Bcl-xL primary inactive, MCL1 BIM primary inactive, GLD-1 TGE inh inactive and E coli Lon inh inactive.
Screening N#CC1=C(N)OC2=C(CCC/C2=C/c2ccoc2)C1c1ccoc1 (stereo not drawn) returned EBV gp42 inh inactive and MEX-5 binding inactive.
`OC(CN1CCCCC1)c1ccc(Br)cc1` (stereo not drawn) gave E coli Lon inh inactive.
COC(=O)c1cc(C(=O)c2ccc(Cl)cc2)n2c(=O)/c(=C\N(C)C)sc12 was read as Bcl-xL primary inactive, MCL1 BIM primary inactive, GLD-1 TGE inh inactive, EBV gp42 inh 62 and E coli Lon inh inactive.
`CC(C)c1ccc(C(O)P(=O)(OC2CCCCC2)OC2CCCCC2)cc1` (stereo not drawn) gave Bcl-xL primary 35, MCL1 BIM primary inactive, GLD-1 TGE inh inactive, EBV gp42 inh inactive, E coli Lon inh inactive and MEX-5 binding inactive.
`Cc1ccc2[nH]c(=O)c(CN(Cc3cccs3)Cc3nnnn3Cc3ccccc3)cc2c1` gave Bcl-xL primary inactive, MCL1 BIM primary inactive, GLD-1 TGE inh inactive, EBV gp42 inh inactive, E coli Lon inh inactive and MEX-5 binding inactive.
For O=C(NCCCn1ccnc1)c1ccc2c(c1)OCCO2 the results were Bcl-xL primary inactive, MCL1 BIM primary inactive, GLD-1 TGE inh inactive, EBV gp42 inh 90, E coli Lon inh inactive and MEX-5 binding inactive.
For Cc1ccccc1Nc1nc(Cl)c(C=O)s1 the results were Bcl-xL primary inactive, MCL1 BIM primary inactive, GLD-1 TGE inh inactive, EBV gp42 inh inactive, E coli Lon inh inactive and MEX-5 binding -41.
For CC(=NC1CCCC1)c1c(C)[nH]n(-c2nc3ccccc3s2)c1=O the results were Bcl-xL primary inactive, MCL1 BIM primary inactive, GLD-1 TGE inh inactive, EBV gp42 inh inactive, E coli Lon inh inactive and MEX-5 binding -43.
CCOC(=O)C1=C(Cc2ccc(C)cc2)C(=O)c2ccccc2C1=O was read as Bcl-xL primary inactive, MCL1 BIM primary inactive, GLD-1 TGE inh 43, EBV gp42 inh inactive and MEX-5 binding inactive.
Screening N#CC1(NC(=O)COC(=O)c2cc(O)c3ccccc3c2O)CCCCC1 returned Bcl-xL primary 30.6, MCL1 BIM primary 40.1, GLD-1 TGE inh inactive, E coli Lon inh inactive and MEX-5 binding inactive.
For Cc1ccc(C(=O)C2C(=O)C3CCC2C3)cc1 (stereo not drawn) the results were E coli Lon inh inactive.
COc1ccc(N/C=C\C(=O)c2ccc(C)cc2)cc1OC was read as Bcl-xL primary inactive, MCL1 BIM primary inactive, GLD-1 TGE inh inactive, EBV gp42 inh inactive, E coli Lon inh inactive and MEX-5 binding -48.
Screening COCCCNC(=O)CN1C(=O)c2ccccc2C1=O returned Bcl-xL primary inactive, MCL1 BIM primary inactive, GLD-1 TGE inh inactive, EBV gp42 inh inactive, E coli Lon inh inactive and MEX-5 binding inactive.
OC(c1ccc(Cl)c(F)c1)c1ncc(-c2cccc(C(F)(F)F)c2)[nH]1 (stereo not drawn) was read as E coli Lon inh inactive.
Screening CCc1nnc(NC(=O)Cc2ccc(S(=O)(=O)N3CCCCC3)cc2)s1 returned Bcl-xL primary inactive, MCL1 BIM primary inactive, GLD-1 TGE inh inactive and E coli Lon inh inactive.
`O=C(NCc1ccccc1)C1CCCN(S(=O)(=O)c2ccc(F)cc2)C1` (stereo not drawn) gave Bcl-xL primary inactive, MCL1 BIM primary inactive, GLD-1 TGE inh inactive, E coli Lon inh inactive and MEX-5 binding inactive.
`CCC(C)NC(=O)CN1C(=O)c2cccc3cccc1c23` (stereo not drawn) gave E coli Lon inh inactive and MEX-5 binding inactive.
Screening O=C(CSc1nnc(-c2ccc(O)cc2)o1)NNC(=O)c1ccncc1 returned Bcl-xL primary inactive, MCL1 BIM primary inactive, GLD-1 TGE inh inactive, E coli Lon inh inactive and MEX-5 binding inactive.
CCCCN(CC)CCCNC(=S)Nc1ccc2nc3n(c(=O)c2c1)CCCCC3 was read as Bcl-xL primary inactive, MCL1 BIM primary inactive, GLD-1 TGE inh inactive, EBV gp42 inh inactive, E coli Lon inh inactive and MEX-5 binding inactive.
For O=[N+]([O-])c1cccc(-c2cn3ccccc3n2)c1 the results were Bcl-xL primary inactive, MCL1 BIM primary inactive, GLD-1 TGE inh inactive, EBV gp42 inh inactive, E coli Lon inh inactive and MEX-5 binding inactive.
NC(=O)c1ccc(Oc2cccc3cccnc23)c([N+](=O)[O-])c1 was read as Bcl-xL primary 33, MCL1 BIM primary inactive, GLD-1 TGE inh inactive, EBV gp42 inh inactive, E coli Lon inh inactive and MEX-5 binding inactive.
For Cc1cc(C=C2C(=O)c3ccccc3C2=O)c(C)n1-c1ccc(Cl)cc1 the results were EBV gp42 inh 61, E coli Lon inh inactive and MEX-5 binding inconclusive.
For CN(C)C1=NC(=O)/C(=C/c2ccc(-c3ccc(S(N)(=O)=O)cc3)o2)S1 the results were Bcl-xL primary inactive, MCL1 BIM primary inactive, GLD-1 TGE inh inactive and MEX-5 binding -28.6.
`COc1ccc(-c2nc(N)ncc2-c2csc(C)n2)c(O)c1OC` gave Bcl-xL primary inactive, MCL1 BIM primary inactive, GLD-1 TGE inh inactive, EBV gp42 inh inactive, E coli Lon inh inactive and MEX-5 binding inactive.
Cc1nc(S/C(=C/c2ccc(OCc3ccc(C(=O)O)cc3)cc2)C(=O)O)n[nH]1 was read as Bcl-xL primary inactive, MCL1 BIM primary inactive, GLD-1 TGE inh inactive, EBV gp42 inh inactive, E coli Lon inh inactive and MEX-5 binding -69.
For CCCN1CC=C2C(C#N)=C(N)C(C#N)(C#N)C(c3cccc(OC)c3OC)C2C1 (stereo not drawn) the results were Bcl-xL primary 129, MCL1 BIM primary 140, GLD-1 TGE inh 104, EBV gp42 inh 75, E coli Lon inh inactive and MEX-5 binding -67.
`O=C(O)CCCN1C(=O)/C(=C/c2ccc(-c3nc4ccccc4s3)o2)SC1=S` gave Bcl-xL primary inactive, MCL1 BIM primary inactive, GLD-1 TGE inh inactive, EBV gp42 inh inactive, E coli Lon inh inactive and MEX-5 binding -29.
`Cc1cccc(-c2noc(CCCC(=O)NC3CCCCC3)n2)c1` gave Bcl-xL primary inactive, MCL1 BIM primary inactive, GLD-1 TGE inh inactive, E coli Lon inh inactive and MEX-5 binding inactive.
Screening COC(=O)\C(C(C)=O)=C(/C=C/C=C/N(C)C)N(C)C returned Bcl-xL primary 32, MCL1 BIM primary inactive, GLD-1 TGE inh inactive, EBV gp42 inh inactive, E coli Lon inh inactive and MEX-5 binding inactive.
